Bioassay records: PubChem, several laboratories
MRP resist rev – compounds reversing MRP-mediated drug resistance. H69AR cells + 2 uM doxorubicin, CellTiter-Glo, 72 h. differential viability (reversal), % at 10 µM. 0.04% of 85,000 active. AID 602;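 active = viability drop by adding the cancer drug above about 55%, with treated viability meeting a 40% cutoff, limit read from the data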;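 also: viability without doxorubicin minus viability with 2 µM doxorubicin for each compound; larger differential means the compound sensitizes cells more to doxorubicin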
PTPN22 inh 2 – blocks human PTPN22 phosphatase activity; recombinant LYP catalytic domain, DiFMUP fluorescence; inhibition, % at 2 µM; 0.21% of 96,000 active;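 active = inhibition at 2 µM at or above a set limit, the screen mean plus 3 SD, cut at about 24% in these data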;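 also: 0% = DMSO with enzyme and 100% = enzyme fully blocked by orthovanadate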
LYP act – activators of human LYP (PTPN22) phosphatase; Q9Y2R2; recombinant LYP, DiFMUP fluorescence; 0 = plate median, 100 = signal doubled; activation, % at 2 µM; 0.11% of 96,000 active;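 active = activation at 2 µM above a set limit, the mean plus 5 SD, cut at about 37% in these data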
MRP-1 activ – activates MRP-1; H69AR cells + doxorubicin, viability rescue, CellTiter-Glo; viability increase, % at 10 µM; 0.61% of 140,000 active;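 active = viability gain under doxorubicin at or above a set limit, the compound median plus 3 SD, cut at about 4.7% in these data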;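 also: MRP-1 overexpressing cells given doxorubicin 25 µM after compound pretreatment; 18-22 h compound pretreatment then 72 h with doxorubicin before readout; 0% = doxorubicin-only wells and 100% = vehicle-treated cells without doxorubicin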
FAK inh – FAK (human) kinase inhibition; Q05397; biochemical FAK kinase activity assay; inhibition, %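 (tested at 7 µM)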; 0.84% of 97,000 active; AID 727; in the data active = inhibition above about 19%;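 also: 0% = DMSO and 100% = reference compound high control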
Target sequence (Q05397 whole entry, looked up): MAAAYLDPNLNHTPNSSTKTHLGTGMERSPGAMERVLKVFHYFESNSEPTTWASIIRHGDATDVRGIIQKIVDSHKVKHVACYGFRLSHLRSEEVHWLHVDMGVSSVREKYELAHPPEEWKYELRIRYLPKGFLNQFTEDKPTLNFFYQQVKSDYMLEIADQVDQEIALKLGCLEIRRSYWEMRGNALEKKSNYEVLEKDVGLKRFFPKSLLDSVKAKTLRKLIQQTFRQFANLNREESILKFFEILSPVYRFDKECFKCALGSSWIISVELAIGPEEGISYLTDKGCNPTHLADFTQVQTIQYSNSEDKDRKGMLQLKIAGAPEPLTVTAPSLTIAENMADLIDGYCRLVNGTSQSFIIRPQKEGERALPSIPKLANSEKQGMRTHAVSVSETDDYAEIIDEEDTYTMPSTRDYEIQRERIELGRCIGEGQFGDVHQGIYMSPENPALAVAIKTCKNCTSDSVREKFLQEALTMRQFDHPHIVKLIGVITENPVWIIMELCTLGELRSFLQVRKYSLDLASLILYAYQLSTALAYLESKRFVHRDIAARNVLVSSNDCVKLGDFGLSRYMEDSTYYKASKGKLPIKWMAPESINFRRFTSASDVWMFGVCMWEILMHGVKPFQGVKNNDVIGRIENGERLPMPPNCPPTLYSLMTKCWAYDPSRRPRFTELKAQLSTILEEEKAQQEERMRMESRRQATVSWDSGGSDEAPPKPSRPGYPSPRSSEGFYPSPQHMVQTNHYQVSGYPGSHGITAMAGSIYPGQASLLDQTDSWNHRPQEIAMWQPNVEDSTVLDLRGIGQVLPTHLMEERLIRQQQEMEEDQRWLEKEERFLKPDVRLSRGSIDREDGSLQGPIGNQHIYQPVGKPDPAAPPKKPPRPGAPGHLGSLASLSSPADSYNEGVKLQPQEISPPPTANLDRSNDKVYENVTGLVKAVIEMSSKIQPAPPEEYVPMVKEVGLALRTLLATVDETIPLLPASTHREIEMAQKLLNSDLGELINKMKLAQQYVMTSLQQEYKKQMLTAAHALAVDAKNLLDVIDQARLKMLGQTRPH
PLAP act – human PLAP activation. activation fold at 20 µM. P05187. 1.2% of 96,000 active. AID 696. purified PLAP enzyme, luminescent substrate read-out; hits give high values; in the data active = activation fold above about 2
* = called active by the depositor; . = no result shown. Shown are actives, neighbours in structure and some others; about 2.2% of the full set was active somewhere.

SMILES	MRP resist rev	PTPN22 inh 2	LYP act	MRP-1 activ	FAK inh	PLAP act
O=C1CC(c2ccccc2)n2nc(NS(=O)(=O)c3ccccc3)nc2N1 (stereo not given)	1	3	-7	0	0	2*
COc1ccc(Cn2c(O)c(C=Nc3ccc(OC)cc3)c3ccccc3c2=O)cc1	.	.	.	6.4*	.	.
N#Cc1cc2c(nc1SCc1ccc(Cl)cc1)CCCC2	7	8	-9	6.8*	0	.
O=C(O)c1ccc(-c2cccc(Cl)c2)o1	-6	1	0	.	-1	.
O=C(NCCN1C(=O)S/C(=C\c2cccs2)C1=O)c1ccc(=O)[nH]c1	.	.	.	-2	.	.
CCOc1ccc(C)cc1S(=O)(=O)NC1CCCCC1	3	-9	3	-2	1	2.2*
CCOC(=O)N1CCC(N2CCN(S(=O)(=O)c3ccc(Cl)cc3)CC2)CC1	-5	-26	28	-5	1	2*
COc1ccc(O)c(-c2cn[nH]c2-c2cccs2)c1	12	5	-2	-1	-1	1.4
COC(=O)N/N=C/c1ccc(-c2ccc(C)c(Cl)c2)o1	.	.	.	7.5*	.	.
O=C(Nc1ccc(C2CC2(Cl)Cl)cc1)c1ccccc1Br (stereo not given)	.	.	.	11*	.	.
CCC(C)NS(=O)(=O)c1ccc(OCC(=O)N2CCC(C)CC2)cc1 (stereo not given)	5	5	-5	-3	0	.
Cc1ccc(NC(=O)Cc2csc(-c3ccccc3)n2)cc1F	.	.	.	5.1*	.	.
CCC(C)(C)n1nnnc1C(c1cc2cc(C)ccc2[nH]c1=O)N1CCCc2ccccc21 (stereo not given)	6	-4	2	-2	2	1.6
CCc1ccc(/C(C)=N/Nc2cc(Cl)nc(C)n2)cc1	.	-1	4	7.9*	1	1.4
CC(=O)Nc1nc2n(n1)C(c1ccccc1)C=C(c1ccccc1)N2 (stereo not given)	-7	-3	0	-4	4	2.1*
CC(=O)Nc1cccc(NC(=O)CCn2cnc3cc(C)c(C)cc32)c1	-13	25*	-25	-1	-2	0.8
CCCCOC(=O)Nc1ccc(C(C)C)cc1	-1	2	-2	6.0*	0	.
CN(C)S(=O)(=O)c1cccc(NC(=O)COC(=O)CCSc2ccc(Cl)cc2)c1	.	.	.	-1	.	.
O=C(CSc1nnc(-c2ccccc2)n1-c1ccc(Cl)cc1)N/N=C/c1ccco1	.	.	.	5.2*	.	.
O=C(CSc1nnc(-c2ccc(Cl)s2)o1)N1CCCc2ccccc21	6	24*	-24	-2	2	0.8
COc1cc(/C=C(/C#N)c2ccc(F)cc2)ccc1Oc1ccc([N+](=O)[O-])cn1	.	.	.	3	.	.
COc1ccc(-c2nn(-c3ccccc3)cc2C(=O)NCCCn2ccnc2)cc1	-13	6	-7	-3	2	2.6*
CCC(=O)N1CCN=C1SCc1ccccc1	-2	4	-7	5.1*	-5	0.9
Cn1c2ccccc2n2c(=O)c(=O)n(CC(=O)c3ccc(Cl)cc3)nc12	.	.	.	0	.	.
Cc1cc2ccccc2n2c(SCC(=O)Nc3ccc(S(=O)(=O)N4CCC(C)CC4)cc3)nnc12	.	.	.	0	.	.
SMILES	MRP resist rev	PTPN22 inh 2	LYP act	MRP-1 activ	FAK inh	PLAP act
CC(C)(C)c1nn(-c2ccccc2)c2[nH]c(=O)c(CNc3ccc4c(c3)OCCO4)cc12	-6	-7	9	-2	-4	1.7
CCc1nnc(NC(=O)CN2CCN(c3ccc(Cl)cc3)CC2)s1	-4	-15	14	.	2	.
CCC(C)N1CCN(C(=O)c2cccs2)CC1 (stereo not given)	-1	-3	3	-2	-2	.
C=CCn1c(COc2ccc(Cl)cc2)nnc1SCC(=O)N1CC(=O)Nc2ccccc21	16	16	-13	4.7*	1	1.6
O=C(N/N=C/c1ccccn1)c1ccc(Br)cc1	.	.	.	3	.	.
Cc1ccc(S(=O)(=O)N2CCN(CC(=O)N/N=C\C(Cl)=C\c3ccccc3)CC2)cc1	.	.	.	0	.	.
CCSc1nnc(NC(=O)c2csc3c2CCC(C)C3)s1 (stereo not given)	-5	1	-3	-1	-2	1.1
Brc1ccc2ncc(Br)cc2c1	.	.	.	-1	.	.
Cc1cnn(CCC(=O)NNC(=S)Nc2ccc(F)cc2)c1	.	3	3	-2	0	2.3*
O=C(Cn1cnc2nc3n(c2c1=O)CCC3)NCc1ccccc1	.	.	.	0	.	.
CC(C)CC(NS(=O)(=O)c1ccc2c(c1)oc(=O)n2C)C(=O)N1CC=C(c2ccccc2)CC1 (stereo not given)	22	-5	4	-3	4	2.5*
COc1ccc(/C(C)=N/NC(=O)c2nc(C)cc(C)n2)cc1	7	-4	6	2	-1	2*
Cc1ccc(N2CCN(C(=O)CCc3nc4ccccc4[nH]3)CC2)c(C)c1	0	2	-5	2	-4	.
O=c1nc2s/c(=C\c3ccc(-c4ccccc4[N+](=O)[O-])o3)c(=O)n2nc1-c1ccccc1	.	.	.	5.2*	.	.
NS(=O)(=O)c1cccc(NC(=O)COC(=O)C2(c3cccc(F)c3)CCCC2)c1	.	.	.	-1	.	.
COc1cccc(NC2=NC3(CCCCC3)N=C(N)N2)c1	-16	-4	5	0	0	2.8*
COc1cc(NC(=O)Cn2c(=O)n(-c3cccc(C)c3)c(=O)c3c(C)c(C)sc32)cc(OC)c1	.	.	.	-2	.	.
CC(/C=N/N1CCN(c2ccccn2)CC1)=C\c1ccccc1	.	.	.	5.0*	.	.
COc1cccc(O[C@@H]2O[C@@H]3COC(C)(C)O[C@H]3[C@H](O)[C@H]2NC(C)=O)c1	2	0	0	-2	-1	.
CCOC(=O)c1ccc(N2C(=O)c3n[nH]c(C)c3C2c2ccco2)cc1 (stereo not given)	4	0	-2	-1	5	2.7*
CC1CCN(CCc2nc3cc(NC(=O)NC4CCCCC4)ccc3n2C)CC1	3	5	-3	-6	0	2*
O=C(CCN1C(=O)c2ccccc2C1=O)N1CCN(C2c3ccccc3-c3ccccc32)CC1	.	21	-16	0	1	1.5
CC(=O)Nc1sc(NC(=O)c2ccc(C)cc2)nc1-c1cccs1	-3	-1	-2	-2	-4	.
CCCc1[nH]n(-c2nc3ccccc3s2)c(=O)c1C=NCC(C)C	-2	3	-2	-2	1	2.1*
Cc1cc(C)cc(OCC(=O)NNC(=O)c2cc(C)[nH]n2)c1	.	-5	8	-2	-4	2.7*
COc1ccc(C2Cc3ccccc3C(=O)O2)cc1 (stereo not given)	.	.	.	0	.	.
Clc1cc(Cl)cc(C2=NCCC(c3ccccc3)O2)c1 (stereo not given)	.	.	.	-2	.	.
NS(=O)(=O)c1ccc(N=Nc2c(-c3ccccc3)[nH]n(-c3nc(-c4ccccc4)cs3)c2=O)cc1	.	.	.	5.3*	.	.
